{"source": "paper PMC4552634", "about": "“A New Set of Chemical Starting Points with Plasmodium falciparum Transmission-Blocking Potential for Antimalarial Drug Discovery” (PLoS ONE, 2015)", "note": "About 3,200 (25%) of roughly 13,000 compounds showed an effect of 50% or more. The list shows a part of the results.", "data": [{"test_system": "P. falciparum stage V gametocytes", "set-up": "BacTiter-Glo ATP luminescence viability of purified stage V gametocytes in 384-well plates, per cent inhibition versus DMSO", "conditions": "48 h, 5 µM; inhibitor", "units": {"% Inhibition": "%"}, "values": [{"smiles": "O=S(=O)(c1c(Cl)cc(Cl)cc1Cl)N1CCCCC(c2ccc(Cl)cc2)=N1", "note": "[TCMDC-134526]", "% Inhibition": -3.325}, {"smiles": "CCCC(C)Nc1nc(C)cc(N[C@@H](Cc2ccccc2)C(=O)NCCc2ccccc2)n1", "note": "(some centres unmarked) [TCMDC-134766]", "% Inhibition": 6.892}, {"smiles": "CN1CCC(NCc2ccc(-c3ccc(S(=O)(=O)NC4CCC4)s3)cc2)CC1", "note": "[TCMDC-132232]", "% Inhibition": 57.53}, {"smiles": "CN(C)c1ccc(CN2CCC(NC(=O)c3ccc(-c4ccccc4F)s3)CC2)cc1", "note": "[TCMDC-134326]", "% Inhibition": -40.45}, {"smiles": "Cc1ccc(Nc2nccc(N(C)c3ccc4c(c3)nc(NC(=O)Cc3ccc(Cl)c(Cl)c3)n4C)n2)cc1S(N)(=O)=O", "note": "[TCMDC-141965]", "% Inhibition": -9.254}, {"smiles": "CN1C2CCC1c1cc(NC(=O)c3cc(-c4ccc(Cl)cc4)cs3)ccc12", "note": "(stereo not drawn) [TCMDC-134192]", "% Inhibition": -60.68}, {"smiles": "O=C(NCc1cccc(OC(F)(F)F)c1)c1cnc2c(c1)nc(-c1cnc(-c3ccccc3)[nH]1)n2CCc1cnc[nH]1", "note": "[TCMDC-139690]", "% Inhibition": -64.98}, {"smiles": "CC(=O)N(Cc1ccccc1-c1cccc(CNCCc2ccccc2)c1)C1CCN(Cc2ccccc2)CC1", "note": "[TCMDC-140524]", "% Inhibition": 45.75}, {"smiles": "N#Cc1ccc2c(c1)CCN(CCC1CCC(NC(=O)Nc3ccnc4ccccc34)CC1)C2", "note": "(centres unmarked) [TCMDC-139289]", "% Inhibition": -21.63}, {"smiles": "Cc1nc(C)c(-c2ccc(Oc3ccc(OC(F)(F)F)cc3)cc2)c(OC(=O)c2ccccc2)c1Cl", "note": "[TCMDC-137380]", "% Inhibition": 76.96}, {"smiles": "CCNc1cc(-c2cccc(OC)c2)nc(Nc2ccc(F)cc2)n1", "note": "[TCMDC-134014]", "% Inhibition": -12.85}, {"smiles": "O=C(Nc1ccc2c(c1)CCNCC2)Nc1ccc2ccccc2c1", "note": "[TCMDC-133733]", "% Inhibition": -8.361}, {"smiles": "Cc1cccc2[nH]c(-c3cccc(-c4ccc(NC(=O)C(C)C(=O)NC(C)C)cc4)c3)nc12", "note": "(centres unmarked) [TCMDC-132149]", "% Inhibition": -14.66}, {"smiles": "CC[C@H](C)CNC(=O)c1cncc(-c2cccc(CNCCCc3ccccc3)c2)c1", "note": "[TCMDC-134221]", "% Inhibition": 19.08}, {"smiles": "O=C(NC1CCC(CN2CCC(c3c[nH]c4ccccc34)CC2)CC1)c1cnn(-c2ccccc2)c1-c1ccccc1Cl", "note": "(stereo not drawn) [TCMDC-140375]", "% Inhibition": 25.23}, {"smiles": "O=C(Nc1ccsc1)Nc1cccc(-c2cccc(-c3nc4ccc(F)cc4[nH]3)c2)c1", "note": "[TCMDC-133216]", "% Inhibition": -18.7}, {"smiles": "Cc1cc(OCCCN2CCC(NS(=O)(=O)c3ccc(C(F)(F)F)cc3)CC2)c2ccccc2n1", "note": "[TCMDC-136277]", "% Inhibition": -32.21}, {"smiles": "COc1cccc2cc(C(=O)N[C@@H](CC(C)C)C(=O)N[C@H](C=NN(C)C(=O)OC(C)(C)C)Cc3ccccc3)oc12", "note": "[TCMDC-136133]", "% Inhibition": 30.7}, {"smiles": "COc1cccc(C(C)(C)NC[C@@H](O)[C@H](Cc2ccccc2)NC(=O)c2cc(C3CCCC3)cc(N3CCCCS3(=O)=O)c2F)c1", "note": "[TCMDC-135510]", "% Inhibition": 45.23}, {"smiles": "COc1ccc2nccc(NCC3(O)CCN(CC(O)c4ccc5c(c4)NC(=O)CS5)CC3)c2n1", "note": "(centres unmarked) [TCMDC-141462]", "% Inhibition": 18.04}, {"smiles": "Cc1[nH]c(C)c(-c2ccc(-c3cc(C(F)(F)F)cc(C(F)(F)F)c3)nc2)c(=O)c1Br", "note": "[TCMDC-136015]", "% Inhibition": 76.88}, {"smiles": "Cc1sc(CNCCCNc2cc(=O)c3ccccc3[nH]2)c(C(F)(F)F)c1C", "note": "[TCMDC-140906]", "% Inhibition": 5.874}, {"smiles": "Cc1ccc(OCCCCON2C(N)=NC(N)=NC2(C)C)cc1C", "note": "[TCMDC-131655]", "% Inhibition": 1.03}, {"smiles": "Nc1nc(N)c2c(Cc3ccccc3)cccc2n1", "note": "[TCMDC-137764]", "% Inhibition": -5.935}, {"smiles": "COc1ccc(CNCc2ccc(-c3cccc(-c4nc5cccc(C)c5[nH]4)c3)cc2)cc1.O=C(O)C(F)(F)F", "note": "[TCMDC-132729]", "% Inhibition": 40.55}, {"smiles": "O=C(NCc1cccc(F)c1)Nc1ccc(-c2cccc(-c3nc4ccccc4[nH]3)c2)cc1", "note": "[TCMDC-133297]", "% Inhibition": 6.044}, {"smiles": "COc1ccc2nccc([C@@H](O)CN3CCC(NCc4cc5cc(Cl)ccc5[nH]4)CC3)c2c1", "note": "[TCMDC-140697]", "% Inhibition": 66.18}, {"smiles": "COc1ccc(-c2cc(NCc3ccc(-n4ccnc4)cc3)nc(Nc3ccccc3)n2)cc1", "note": "[TCMDC-133466]", "% Inhibition": 0.1166}, {"smiles": "NCCNC(=O)c1ccc(-c2cnc3[nH]cc(-c4ccc(C(N)=O)cc4)c3c2)cc1", "note": "[TCMDC-132359]", "% Inhibition": 74.46}, {"smiles": "Oc1ccccc1N1CCN(c2ccc(-c3nc4ccccc4[nH]3)cn2)CC1", "note": "[TCMDC-124820]", "% Inhibition": -75.14}, {"smiles": "Oc1ccc(CCNc2nc(NCCCOc3ccccc3-c3ccncc3)nc(N3CCNCC3)n2)cc1", "note": "[TCMDC-134138]", "% Inhibition": 16.05}, {"smiles": "COc1ccc2ncn(-c3ccc(C(N)=O)c(OCc4ccccc4C(F)(F)F)c3)c2c1", "note": "[TCMDC-134428]", "% Inhibition": 48.51}, {"smiles": "Nc1ncc(OC2CCCCC2)c(N)n1", "note": "[TCMDC-137916]", "% Inhibition": 86.08}, {"smiles": "CC(C)(C)c1ccc(Cn2nc(C(=O)N3CCN(C(=O)C4CCCO4)CC3)c3ccccc32)cc1", "note": "(centres unmarked) [TCMDC-134381]", "% Inhibition": -2.653}, {"smiles": "c1ccc(CNc2nc(NCCN3CCCCC3)nc3ccccc23)cc1", "note": "[TCMDC-137554]", "% Inhibition": 18.64}, {"smiles": "CC[C@H](C)CNC(=O)c1ccnc(-c2ccc(CNC3Cc4ccccc4C3)cc2)c1", "note": "[TCMDC-134253]", "% Inhibition": 2.834}, {"smiles": "CC(=O)Nc1ccc(CN(Cc2cccc(OC(C)(C)C)c2)Cc2ccc3c(c2)OCCO3)cc1", "note": "[TCMDC-136613]", "% Inhibition": 87.49}, {"smiles": "CC(C)CN(c1nc(C(=O)NNC(=O)[C@H](CC2CC2)NC(=O)c2cc3cc(OCCN(C)C)ccc3o2)cs1)C1CC1", "note": "[TCMDC-139231]", "% Inhibition": -13.37}, {"smiles": "CC1(C)N=C(N)N=C(N)N1OCc1cccc(C#N)c1", "note": "[TCMDC-124037]", "% Inhibition": -12.77}, {"smiles": "CCCn1c(=N)c(C(=O)NCCc2ccccc2)cc2c(=O)n3cccc(C)c3nc21", "note": "[TCMDC-125084]", "% Inhibition": 4.719}, {"smiles": "c1ccc2c(CNc3ccnc(NCc4cccc5ccccc45)n3)cccc2c1", "note": "[TCMDC-131861]", "% Inhibition": 43.11}, {"smiles": "CC(C)CNCc1ccc(-c2cccc(CN(CCCN3CCN(C)CC3)C(=O)/C=C/c3ccccc3)c2)cc1", "note": "[TCMDC-140542]", "% Inhibition": 91.48}, {"smiles": "CCCN(C(=O)c1ccccc1C)c1nnc(-c2ccccc2C)s1", "note": "[TCMDC-124386]", "% Inhibition": 7.474}, {"smiles": "CN(CCCCCNC(=O)/C=C/c1ccc(Cl)c(Cl)c1)CCCCc1c[nH]c2ccccc12", "note": "[TCMDC-139328]", "% Inhibition": -28.14}]}]}
